Measurements taken from PubChem BioAssay (NCATS).
Inconclusive results are not listed. Calls of active or inactive are those of the source. Calls follow the shape of the dose curve; as a rule, active = well fitted cell-killing curve with a large enough effect; inconclusive = small, poorly fitted or top-dose-only effect, or effect the other way; inactive = flat fitted curve, though single readings scatter.

Key:
Assay in all cases: Primary qHTS to identify gynecologic anti-cancer compounds using libraries of approved drugs and bioactive compounds (AID 1345084); also: nearly all actives have a fitted effect of over 55% in size
CASKI = conditions: Gynecologic cancer cell panel viability, ATPlite luminescence, 48 h; series mostly up to 57.5 µM
Summary of the method: (§1)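 Cells, 1,000 per well, plated 16 h, then exposed 48 h at 37 C to compounds. Viability by ATPlite luminescence after 15 min at room temperature.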

Es-2 = conditions: Gynecologic cancer cell panel viability, ATPlite luminescence, 48 h; series mostly up to 57.5 µM
Summary of the method: as §1

Hek293T = conditions: Gynecologic cancer cell panel viability, ATPlite luminescence, 48 h, control line for the selectivity index; series mostly up to 57.5 µM
Summary of the method: as §1

JEG-3 = conditions: Gynecologic cancer cell panel viability, ATPlite luminescence, 48 h; series mostly up to 57.5 µM
Summary of the method: as §1

OV90 = conditions: Gynecologic cancer cell panel viability, ATPlite luminescence, 48 h; series mostly up to 57.5 µM
Summary of the method: as §1

SKOV3 = conditions: Gynecologic cancer cell panel viability, ATPlite luminescence, 48 h; series mostly up to 57.5 µM
Summary of the method: as §1

Tov-21-G = conditions: Gynecologic cancer cell panel viability, ATPlite luminescence, 48 h; series mostly up to 57.5 µM
Summary of the method: as §1

HeLa = conditions: Gynecologic cancer cell panel viability, ATPlite luminescence, 48 h; series mostly up to 57.5 µM
Summary of the method: as §1

PA-1 = conditions: Gynecologic cancer cell panel viability, ATPlite luminescence, 48 h; series mostly up to 57.5 µM
Summary of the method: as §1

Measured: Potency
Potency is read from the fitted curve at half-maximal effect.

CCc1cc(Nc2nccc(-c3c(-c4ccc(OC)c(C(=O)Nc5c(F)cccc5F)c4)nc4ccccn34)n2)c(OC)cc1N1CCC(N2CCN(S(C)(=O)=O)CC2)CC1
not listed: HeLa | PA-1
inactive: all other assays above

COc1c(Cl)cc2c([nH]c3cnccc32)c1NC(=O)c1cccnc1C
not listed: SKOV3
inactive: all other assays above

CC(C)(N)C(=O)N[C@H](COCc1ccccc1)C(=O)N1CCC2(CC1)CN(S(C)(=O)=O)c1ccccc12
not listed: Es-2 | Hek293T | SKOV3
inactive: all other assays above

CN(C)C(=O)c1ccc(S(=O)(=O)c2ccc(NC(=O)[C@@](C)(O)C(F)(F)F)c(Cl)c2)cc1
not listed: OV90 | SKOV3
inactive: all other assays above

COc1cc(F)c(F)c(Nc2ccc(I)cc2F)c1NS(=O)(=O)C1(C[C@H](O)CO)CC1
active: OV90 2.51 µM
not listed: Es-2 | Tov-21-G
inactive: all other assays above

CCOc1ccn(-c2ccc(F)cc2)c(=O)c1C(=O)Nc1ccc(Oc2ccnc(N)c2Cl)c(F)c1
not listed: HeLa
inactive: all other assays above

COc1ccccc1[C@H](c1cccc2ccccc12)[C@@](C)(C#N)C(=O)N1CCC(c2cccc(C(F)(F)F)c2)CC1
not listed: SKOV3
inactive: all other assays above

O=c1[nH]c(-c2ccc(C(F)(F)F)cc2)nc2c1CSCC2
active: Es-2 28.2 µM

CCCS(=O)(=O)Nc1ccc(F)c(C(=O)c2c[nH]c3ncc(-c4ccc(Cl)cc4)cc23)c1F
active: PA-1 10 µM
not listed: Es-2 | Tov-21-G
inactive: all other assays above

C[C@]12CCC(=O)C=C1CC[C@@H]1[C@@H]2[C@@H](O)C[C@@]2(C)[C@H]1CC[C@]2(O)C(=O)CO
not listed: OV90 | SKOV3
inactive: all other assays above

Cc1cnc(Nc2ccc(OCCN3CCCC3)cc2)nc1Nc1cccc(S(=O)(=O)NC(C)(C)C)c1
active: CASKI 14.1 µM | HeLa 7.08 µM | JEG-3 12.6 µM | OV90 17.8 µM | PA-1 8.91 µM | SKOV3 7.94 µM | Tov-21-G 7.94 µM

CC(c1cc2ccccc2s1)N(O)C(N)=O (stereo not given)
not listed: HeLa
inactive: all other assays above

Cc1cc2c(C(C)C)c(O)c(O)c(C=O)c2c(O)c1-c1c(C)cc2c(C(C)C)c(O)c(O)c(C=O)c2c1O
inactive: CASKI | Es-2 | JEG-3 | Tov-21-G

Cc1csc(NC(=O)c2sc3nc4c(c(C(F)(F)F)c3c2N)CCC4)n1
active: Es-2 2.51 µM | HeLa 2.82 µM | Hek293T 3.55 µM | OV90 12.6 µM | Tov-21-G 3.55 µM

Cc1c(C)c2c(c(C)c1O)CCC(C)(COc1ccc(CC3SC(=O)NC3=O)cc1)O2 (stereo not given)
not listed: SKOV3
inactive: all other assays above

Cc1cc(Nc2nc(N[C@@H](C)c3ncc(F)cn3)ncc2Cl)n[nH]1
active: HeLa 4.47 µM | Tov-21-G 14.1 µM
inactive: Es-2 | Hek293T | JEG-3

CCOC(=O)N1CCC(=C2c3ccc(Cl)cc3CCc3cccnc32)CC1
inactive: CASKI | Hek293T | JEG-3 | OV90

Cc1ccccc1C(OCCN(C)C)c1ccccc1 (stereo not given)
not listed: OV90
inactive: all other assays above
